Results taken from publication PMC10668032, “Altered binding affinity of SIX1-Q177R correlates with enhanced WNT5A and WNT pathway effector expression in Wilms tumor”.
Over roughly 33,000 sequences, “e-score” has its median near -0.053; the highest 2% begin near 0.38. The sample holds the highest values, similar sequences and a random draw of the others, so the mix is not that of the screen.

These sequences were tested against T1, SIX1 homeodomain (reference allele) (human, UniProt Q15475 108-198) (assay: universal protein binding microarray; Universal all-10-mer PBM (8x60K, AMADID 030236), 300 nM GST-tagged protein, Alexa Fluor 488 anti-GST; buffer, salt, pH and temperature not stated (as in Berger); high values mean tight binding). Conditions: protein: ivt; tags: N-terminal GST; dsDNA, one strand shown.
T1 sequence: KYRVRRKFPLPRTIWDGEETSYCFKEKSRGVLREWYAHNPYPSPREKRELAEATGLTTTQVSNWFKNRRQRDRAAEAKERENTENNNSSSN
Procedure, shortened: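 Duplicate protein binding microarrays (universal 'all 10-mer', 8×60K format) were incubated with GST-tagged homeodomains at 300 nM final concentration. Binding was quantified as 8-mer E-scores with the Universal PBM Analysis Suite.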
In the case of GTTAGATA, the binding signal is reported as 0.248 ± 0.0413 E-score.
AATACTTC was tested, and the binding signal was 0.2 ± 0.116 E-score.
In the case of CGTATTTA, the binding signal is reported as 0.169 ± 0.0073 E-score.
AAATATCT showed a binding signal of 0.157 ± 0.0748 E-score.
CAGATCGA gave a binding signal of 0.277 ± 0.0349 E-score.
In the case of AATACGGC, the binding signal is reported as 0.252 ± 0.0178 E-score.
Work on CCGTAATA yielded a binding signal of 0.205 ± 0.0335 E-score.
Sequence GATATCTA has a binding signal of 0.392 ± 0.0618 E-score.
Work on CCATCTCG yielded a binding signal of 0.166 ± 0.114 E-score.
Work on ATATCGTG yielded a binding signal of 0.376 ± 0.0365 E-score.
ACAGTGGT was tested, and the binding signal was 0.155 ± 0.0272 E-score.
In the case of ACCAGGGT, the binding signal is reported as 0.189 ± 0.0407 E-score.
In the case of CTACTATC, the binding signal is reported as 0.273 ± 0.0271 E-score.
ATAGCGGC was tested, and the binding signal was 0.194 ± 0.00861 E-score.
Sequence AGAATATC has a binding signal of 0.283 ± 0.121 E-score.
With GTGTGTGA the binding signal was 0.174 ± 0.0383 E-score.
Sequence ACAAGGTA has a binding signal of 0.192 ± 0.0136 E-score.
GGGGATAA showed a binding signal of 0.311 ± 0.0718 E-score.
GGCGATAC gave a binding signal of 0.4435 ± 0.00237 E-score.
Sequence GTATCAAC has a binding signal of 0.475 ± 0.0103 E-score.
With ATCCCCCG the binding signal was 0.403 ± 0.00588 E-score.
With AAGGATCG the binding signal was 0.349 ± 0.00351 E-score.
For ACTATCAG, the binding signal was 0.217 ± 0.0215 E-score.
With AGTGATCA the binding signal was 0.313 ± 0.0131 E-score.
For GCGGATAA, the binding signal was 0.317 ± 0.0316 E-score.
In the case of AGTAGTAT, the binding signal is reported as 0.349 ± 0.0523 E-score.
For ACGGATCC, the binding signal was 0.386 ± 0.0442 E-score.
AGACGTAT showed a binding signal of 0.319 ± 0.0844 E-score.
In the case of AGATCCCG, the binding signal is reported as 0.302 ± 0.0627 E-score.
For ATACGGCC, the binding signal was 0.344 ± 0.0108 E-score.
ACACCACC showed a binding signal of 0.293 ± 0.0475 E-score.
GCCTGATA was tested, and the binding signal was 0.321 ± 0.0449 E-score.
ACCATGTA was tested, and the binding signal was 0.197 ± 0.0756 E-score.
AGAGGATA gave a binding signal of 0.326 ± 0.0175 E-score.
In the case of AGTGTACC, the binding signal is reported as 0.16 ± 0.0592 E-score.
For AGCATATA, the binding signal was 0.239 ± 0.0331 E-score.
In the case of ATCACGAC, the binding signal is reported as 0.18 ± 0.0119 E-score.
CGATAATA gave a binding signal of 0.328 ± 0.0401 E-score.
With AAAGGGAT the binding signal was 0.253 ± 0.0943 E-score.
Work on GAGGACAC yielded a binding signal of 0.222 ± 0.0132 E-score.
ATCCCTCC showed a binding signal of 0.329 ± 0.0164 E-score.
GAATACGA gave a binding signal of 0.24 ± 0.0047 E-score.
For ATCATAAC, the binding signal was 0.2814 ± 0.00204 E-score.
GACATATC showed a binding signal of 0.386 ± 0.0597 E-score.
With GATATGCC the binding signal was 0.427 ± 0.0454 E-score.
ACTCGGAT gave a binding signal of 0.38 ± 0.00767 E-score.
CTATACCA showed a binding signal of 0.245 ± 0.018 E-score.
In the case of ATATCACA, the binding signal is reported as 0.432 ± 0.0476 E-score.
ATACATGG showed a binding signal of 0.3102 ± 0.0018 E-score.
In the case of AACACCAG, the binding signal is reported as 0.164 ± 0.0278 E-score.
ATCAGGGG showed a binding signal of 0.307 ± 0.019 E-score.
Sequence AGATAGTC has a binding signal of 0.172 ± 0.0352 E-score.
TCACACCA showed a binding signal of 0.195 ± 0.0562 E-score.
AATACCTG was tested, and the binding signal was 0.178 ± 0.0145 E-score.
ATTACCCC gave a binding signal of 0.177 ± 0.0101 E-score.
Sequence AGGTATAC has a binding signal of 0.4 ± 0.0358 E-score.
In the case of GATACATC, the binding signal is reported as 0.4297 ± 0.000849 E-score.
Sequence ATATCGCA has a binding signal of 0.42 ± 0.0293 E-score.
Sequence AAAGTATC has a binding signal of 0.413 ± 0.0634 E-score.
Work on AATATACA yielded a binding signal of 0.222 ± 0.0386 E-score.
With CGGTTTCA the binding signal was 0.152 ± 0.0123 E-score.
Work on CTGGATAC yielded a binding signal of 0.387 ± 0.0256 E-score.
For ATCGGGGG, the binding signal was 0.223 ± 0.00524 E-score.
GATACACC was tested, and the binding signal was 0.469 ± 0.00523 E-score.
Sequence GGATAGGA has a binding signal of 0.28 ± 0.0103 E-score.
With ATCGGACC the binding signal was 0.229 ± 0.0739 E-score.
With CGGATCCC the binding signal was 0.399 ± 0.0592 E-score.
For TATCCTGA, the binding signal was 0.382 ± 0.0186 E-score.
With ACACCACG the binding signal was 0.263 ± 0.0526 E-score.
Sequence ACTATCCC has a binding signal of 0.294 ± 0.0143 E-score.
GTTGGATA showed a binding signal of 0.295 ± 0.00342 E-score.
With CCCATATA the binding signal was 0.309 ± 0.0133 E-score.
In the case of TACGATAA, the binding signal is reported as 0.175 ± 0.0264 E-score.
In the case of AAATCCCC, the binding signal is reported as 0.181 ± 0.0853 E-score.
ATACCGAT showed a binding signal of 0.3532 ± 0.00127 E-score.
In the case of ATGGTATA, the binding signal is reported as 0.336 ± 0.0339 E-score.
AGGATAGC showed a binding signal of 0.229 ± 0.0872 E-score.
For CCGATCTA, the binding signal was 0.2622 ± 0.00225 E-score.
Sequence ATCGGCGA has a binding signal of 0.263 ± 0.0285 E-score.
TACGCGCA showed a binding signal of 0.174 ± 0.0401 E-score.
In the case of CCCTGATC, the binding signal is reported as 0.33 ± 0.0305 E-score.
CATGATAG was tested, and the binding signal was 0.274 ± 0.0672 E-score.
Work on CCATCCCC yielded a binding signal of 0.203 ± 0.0814 E-score.
ACTGCTAT showed a binding signal of 0.177 ± 0.0391 E-score.
AGCGGTAT gave a binding signal of 0.3428 ± 0.000445 E-score.
In the case of ATTATAGC, the binding signal is reported as 0.176 ± 0.0442 E-score.
In the case of TATCTCGA, the binding signal is reported as 0.248 ± 0.0332 E-score.
In the case of GATCAATA, the binding signal is reported as 0.291 ± 0.0232 E-score.
ACAATATC showed a binding signal of 0.309 ± 0.0486 E-score.
CCATCTGA was tested, and the binding signal was 0.259 ± 0.0253 E-score.
With CAGGGATA the binding signal was 0.328 ± 0.0119 E-score.
With ACGATCCC the binding signal was 0.337 ± 0.0613 E-score.
Work on ATGATATA yielded a binding signal of 0.414 ± 0.0235 E-score.
GGAGCATA showed a binding signal of 0.213 ± 0.018 E-score.
GATACTGC showed a binding signal of 0.44524 ± 0.000438 E-score.
Work on GAGCGATC yielded a binding signal of 0.279 ± 0.0379 E-score.
With CGGGGATC the binding signal was 0.396 ± 0.0226 E-score.
For GGATCCAA, the binding signal was 0.41 ± 0.0258 E-score.
CCACGATA gave a binding signal of 0.324 ± 0.0401 E-score.
